# Measurements reported in ChEMBL document CHEMBL1157539, “Thousands of chemical starting points for antimalarial lead identification” (Nature, 2010).
# Test system: Plasmodium falciparum
# Assay: GSK_TCMDC: Inhibition of Plasmodium falciparum 3D7 in whole red blood cells, using parasite LDH activity as an index of growth. Test compounds present at 2uM
# Type: functional
row,SMILES,Inhibition
1,CN(C)CCCN1CCN(C(=O)c2cc3cc(-c4ccccc4)ccc3n2S(=O)(=O)c2ccccc2)CC1,100%
2,CN1Cc2ccc(NS(=O)(=O)c3ccc(-c4ccoc4)cc3)cc2C1.Cl,97%
3,CCNc1cc(C)nc(Nc2ccc(F)cc2)n1,100%
4,O=C(Nc1ccc(N2CCC(Nc3ccccn3)CC2)cc1)c1cnc(Cl)c(Cl)c1.O=C(O)C(F)(F)F,83%
5,Cc1cc(OCCCN2CCC(NS(=O)(=O)c3ccc(Cl)c(Cl)c3)C2)c2ccccc2n1 (configuration not stated),87%
6,O=C(Nc1cccc(OC2CCN(Cc3ccccc3)CC2)c1)Nc1cccc([N+](=O)[O-])c1.O=C(O)C(F)(F)F,100%
7,COc1ccc(-c2cnc3[nH]cc(-c4ccc(C(=O)O)cc4)c3c2)cn1.O=C(O)C(F)(F)F,95%
8,CCN(CC)CCN(Cc1ccc(-c2ccc(C(F)(F)F)cc2)cc1)C(=O)CN1C(CCc2cccc(F)c2F)=NS(=O)(=O)c2ccccc21,100%
9,Cc1ccc(C2CCN(CCCCNC(=O)c3ccc(-c4ccc(C#N)cc4)cc3)CC2)c(O)c1,100%
10,Cc1ccc2c(NC(=O)Nc3ccc(N(C)C)cc3)cc(C)nc2c1,98%
11,Cc1ccc(Cn2ncc(N3CCCNCC3)c(Cl)c2=O)cc1NC(=O)Nc1ccc(-c2ccccc2)cc1,100%
12,Nc1nc(-c2ccccn2)nc(-n2nc(-c3cccc(C(F)(F)F)c3)cc2N)n1.O=C(O)C(F)(F)F,87%
13,CCCNC(=O)c1ccnc(-c2ccc(CNC3Cc4ccccc4C3)cc2)c1.O=C(O)C(F)(F)F,92%
14,Cc1cc(=NN=Cc2cccc(F)c2)c2ccc(F)cc2[nH]1,100%
15,CN1CCN(c2ccc(Nc3ccnc4ccc(-c5ccccc5)cc34)cc2)CC1,100%
16,Cc1c(F)cc(C(=O)NC2CC2)cc1-c1ccc2c(c1)c(C)nn2S(=O)(=O)c1cccs1,91%
17,Br.N=C1N=C(N)NC2(CCCCC2)N1OCCOc1ccc(Cc2ccccc2)cc1,86%
18,O=C(/C=C/c1ccc(C(F)(F)F)cc1)NCCCCCN1CCN(C(=O)Nc2ccc(F)c(Cl)c2)CC1,89%
19,Cc1[nH]c2ccccc2c1C1CCN(CCCCNC(=O)c2ccc(-c3ccc(C#N)cc3)cc2)CC1,100%

row,SMILES,Inhibition
1,Cc1cccc2nc(-c3ccc(-c4cccc(CNCCCNS(C)(=O)=O)c4)s3)[nH]c12.O=C(O)C(F)(F)F,99%
2,CC(=O)Nc1ncc(C(=O)Nc2cccc(-c3ccc(-c4nc5cc(C(F)(F)F)ccc5[nH]4)cc3)c2)s1,100%
3,Cn1c(NC(=O)c2ccc(CNC(=O)c3ccc(O)c(-c4ccc(Cl)c(Cl)c4)c3)cc2)nc2ccccc21,94%
4,CN(c1ccc(NC(=O)Nc2cccc(Cl)c2)cc1)c1ccnc(N)n1.Cl,100%
5,COc1ccc(CNC2CCN(C)CC2)cc1-c1ccc(S(=O)(=O)NCC2CCCO2)s1.O=C(O)C(F)(F)F (configuration not stated),95%
6,COc1ccc2nccc([C@@H](O)CN3CCC(NCc4nc5cc(F)cc(F)c5[nH]4)CC3)c2c1.O=C(O)C(=O)O,99%
7,COc1ccc(C#Cc2ccc(-c3c(C)[nH]c(C)c(Cl)c3=O)cc2)cc1,97%
8,Cc1cc(C)cc(-n2c(C)cc(/C=C3\SC(=Nc4ccc(Cl)cc4)NC3=O)c2C)c1,97%
9,O=C1C(c2ccccc2)=C(Nc2cccc(OC(F)(F)C(F)F)c2)c2ccccc21,96%
10,CCCC1CCNC(C(O)c2ccnc3ccc(OC)cc23)C1.Cl (configuration not stated),98%
11,Cc1nc(-c2cccc(Nc3nccc(NCC(O)c4ccc(C(F)(F)F)cc4)n3)c2)cs1 (configuration not stated),100%
12,Cc1cccc(CNc2nc(C)cc(N[C@@H](CC(C)C)C(=O)NCCOc3ccccc3)n2)c1.O=C(O)C(F)(F)F,93%
13,Cc1[nH]c(C)c(-c2ccc(-c3ccccc3F)nc2)c(=O)c1Br,97%
14,Cc1noc(C)c1-c1cccc(CNCc2ccc(-c3ccc(-c4nc5ccccc5[nH]4)s3)cc2)c1.O=C(O)C(F)(F)F,100%
15,FC(F)(F)Oc1ccc(Nc2cc(-c3ccncc3)nc(-c3cccnc3)n2)cc1,94%
16,O=C(N[C@H]1CCCC[C@H]1C(=O)O)c1ccccc1,95%
17,COc1ccc(NS(=O)(=O)c2ccccc2Br)cc1N1CCN(C)CC1.Cl,94%
18,CC(=O)Oc1c(C2CCN(CCCCNC(=O)c3ccc(-c4ccc(C#N)cc4)cc3)CC2)ccc2c1CCCC2,88%
